Measured values: PubChem BioAssay AID1851 (National Center for Advancing Translational Sciences (NCATS), 2009)
Several values for one entry are separate records, joined by “and”; a condition that tells them apart may be missing. Equal values may be shown once. About 2,600 (16%) of roughly 16,000 compounds were called active. Roughly 20% stayed inconclusive and do not appear here. The call rests on the fitted dose curve; in most records, active means well fitted curve in the direction sought with a large enough effect; inconclusive means small, poorly fitted or top-dose-only effect, or effect the other way; inactive means no such curve, though single readings can be large or run the other way. The list is a sample of the results.

Each compound was assayed against Cytochrome P450 2D6 (Homo sapiens) (UniProt P10635) (assay: Cytochrome panel assay with activity outcomes). Settings: recombinant CYP, pro-luciferin dealkylation, luminescence, p450-cyp2d6; series mostly up to 57.1 µM.
On the % scale 0 is the no-effect control and ±100 the full control effect.

Cytochrome P450 2D6 (Homo sapiens), sequence (P10635 whole entry, looked up): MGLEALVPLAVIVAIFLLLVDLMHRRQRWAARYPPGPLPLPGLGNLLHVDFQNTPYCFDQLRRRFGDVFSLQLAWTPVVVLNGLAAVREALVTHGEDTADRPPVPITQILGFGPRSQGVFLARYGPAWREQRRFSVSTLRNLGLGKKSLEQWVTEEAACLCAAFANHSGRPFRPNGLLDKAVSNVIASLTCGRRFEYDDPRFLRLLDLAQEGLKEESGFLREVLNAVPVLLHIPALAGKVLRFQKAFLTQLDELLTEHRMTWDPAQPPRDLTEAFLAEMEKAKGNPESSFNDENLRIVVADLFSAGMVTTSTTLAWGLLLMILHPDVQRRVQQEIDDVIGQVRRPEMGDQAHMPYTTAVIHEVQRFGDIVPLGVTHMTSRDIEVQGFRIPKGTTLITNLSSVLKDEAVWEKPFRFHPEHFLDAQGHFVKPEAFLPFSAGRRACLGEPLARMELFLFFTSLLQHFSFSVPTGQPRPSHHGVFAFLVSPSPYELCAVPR

AC50, inactive:
CC(=O)N1CCc2cc(Br)cc(S(=O)(=O)N3CCN(C(=O)c4ccco4)CC3)c21
Cn1c(C(F)(F)F)nc2c(=O)oc3ccccc3c21
CC(=O)Oc1ccc(C(c2ccc(OC(C)=O)cc2)c2ccccn2)cc1
O=c1c(-c2cccc(F)c2)nc2cncnc2n1C1CC1
COc1ccc(CCN=CC2=C(O)CC(C)(C)CC2=O)cc1
CC1(C)Cc2c(sc3nc(-c4ccccc4)n(N)c(=O)c23)CO1
CCNC(=O)c1c(NC(C)=O)sc2c1CCCC2
CN(C)/C(CN1CCN(C=O)CC1)=C1\N=C(c2ccccc2)OC1=O
Cc1ccc(-n2ncc(N(C)C)c(Cl)c2=O)cc1
COc1ccc(CNC(=O)Nc2cccs2)cc1OC
COc1ccc(Nc2nnc(-c3ccc(N4CCOCC4)c([N+](=O)[O-])c3)c3ccccc23)cc1
COc1cc(/C=C/C(=O)N2CCN(CC(O)COc3ccccc3)CC2)cc(OC)c1OC (stereo unspecified)
O=C1C=C(NCC2CCCO2)C2(CCCCC2)O1 (stereo unspecified)
C/C(O)=C\c1nc2ccccc2oc1=O
COCCCNC(=O)C1CC(=O)N(Cc2ccc(OC)cc2)C1 (stereo unspecified)
Cc1cc(C)cc(N2C(=O)CC(Sc3nnnn3-c3ccccc3)C2=O)c1 (stereo unspecified)
N/C(=N\OC(=O)c1cc(-c2ccccc2)nc2ccccc12)c1ccc(Cl)cc1
COc1cc(-c2nnc(SCC(=O)Nc3ccc4c(c3)OCCO4)o2)cc(OC)c1OC
COCCn1c(=O)c(-c2ccc(Cl)cc2)nc2cnc(Oc3ccccc3)nc21
O=C(O)CN(CCOCCOCCN(CC(=O)O)CC(=O)O)CC(=O)O
COc1ccc(-c2nc3cnc(N4CCOCC4)nc3n(CCc3ccccc3)c2=O)cc1
Cc1ccc(-n2cc(C(=O)c3ccc4ccccc4c3O)cn2)cc1
N#Cc1c(-c2ccccc2)ccnc1Oc1ccccc1
NC(=O)c1ccc([N+](=O)[O-])cc1SCc1ccccc1
CCOC(=O)c1cnc(-n2nc(C)cc2C)nc1NCCO
COc1ccc(S(=O)(=O)N2CCC(NC(=O)Nc3ccc(C)cc3)CC2)cc1
CCCOC(=O)c1c(NC(=O)/C=C/c2cnn(C)c2C)sc(C(=O)OCC)c1C
COc1ncc2nc(-c3cn(C)c4ccccc34)c(=O)n(-c3ccccc3)c2n1
CC(C)Cn1c(-c2ccc(Cl)cc2)cnc1SCC(=O)N1CCOCC1
CC(/C=N/NC(=O)c1cccc([N+](=O)[O-])c1)=C\c1ccccc1
Cc1cc(C)c(S(=O)(=O)N2CCN(c3ccc([N+](=O)[O-])c(NCC4CCCO4)c3)CC2)c(C)c1 (stereo unspecified)
c1cncc(-c2cncnc2-n2ccnc2)c1
CS(=O)(=O)N1CCC2(CCN(c3cccc(-c4ccccc4)c3)CC2)CC1
CSc1nc2nc3c(c(=O)n2[nH]1)CN(Cc1ccccc1)CC3
CC1CN(C(=O)CN2C(=O)NC3(CCCCCC3)C2=O)CC(C)O1 (stereo unspecified)
CC(=O)Nc1ccc(C(=O)NNC(=O)CCc2ccccc2)cc1
O=C(O)Cc1ccc2c(c1)N(S(=O)(=O)c1cccc(C(F)(F)F)c1)CC(C(=O)O)O2 (stereo unspecified)
O=c1ccn(-c2cccc(C(F)(F)F)c2)nc1-c1ccn(-c2ccccc2F)n1
CCOC(=O)C1=C(C)NC(=S)NC1c1cccc(O)c1 (stereo unspecified)
Cc1nc2c(ccc3nc(NC(=O)c4ccc5c(c4)OCCO5)sc32)s1
N=C(N)N1CCc2ccccc2C1
CC(C)(C)NC[C@H](O)c1cc(O)cc(O)c1
CCc1ccc(NC(=O)CS(=O)CC(=O)NCCCc2ccccc2)cc1 (stereo unspecified)
COc1ccc(-n2c(=O)c(-c3cc(F)cc(F)c3)nc3cnc(N4CCNCC4)nc32)cc1
COc1cc(/C=N/NC(=O)c2cccc([N+](=O)[O-])c2)ccc1OCc1ccc(C)cc1
CS(=O)(=O)c1ccccc1-c1nc(-c2cc(C(F)(F)F)cc(C(F)(F)F)c2)no1
O=C1c2cccc3c(Cl)ccc(c23)C(=O)N1O
CO/N=C(\C(=O)N[C@@H]1C(=O)N2C(C(=O)O)=C(COC(N)=O)CS[C@@H]12)c1ccco1
Cc1cc(C)c(NC(=O)NC(=O)c2ccc(F)cc2)c(C)n1
O=C1C2CCCN2c2ccc(S(=O)(=O)N3CCOCC3)cc2N1Cc1cccc(C(F)(F)F)c1 (stereo unspecified)
N#Cc1nc(-c2ccc(F)cc2)oc1N1CCCC1
COC(=O)Cc1cc(=O)n2[nH]c(C)c(-c3ccccc3)c2n1
COc1cc2c(cc1OC)C(C(=O)Nc1ccccn1)C(c1cccnc1)N(C)C2=O (stereo unspecified)
Cn1c(=O)c2c(n(Cc3ccccc3)c1=O)NC(=O)C2CC(=O)NCc1cccc(Cl)c1 (stereo unspecified)
CCCc1nnc(NC(=O)C(CC)OC(=O)c2cc(C)nc3ccccc23)s1 (stereo unspecified)
O=C(OCn1ncc(Cl)c(Cl)c1=O)c1cccc(C(F)(F)F)c1
CC(C)(C)C(=O)N1CCN(c2ccc([N+](=O)[O-])c(NCC3CCCO3)c2)CC1 (stereo unspecified)
COCCNc1cc(-c2ccccc2C(F)(F)F)ncn1
COn1c(SC(C)C)nc2ccccc2c1=O
N#CC(c1ccccn1)(c1ncc(C(F)(F)F)cc1Cl)N1CCOCC1 (stereo unspecified)
CC(C)=C1C(=O)C(c2ccccc2)=C2CN3C(=O)N(CCc4ccccc4)C(=O)[C@]3(Cc3ccccc3)[C@H]21
O=C(O)c1ccccc1C(=O)NNc1ccc(F)cc1
Cc1ccccc1N1C(=O)c2cc(S(N)(=O)=O)c(Cl)cc2N[C@H]1C
Cn1c(C(=O)O)c(CC(=O)NCC2COc3ccccc3O2)c2ccccc21 (stereo unspecified)
O=c1cc(N2CCN(c3cccc(Cl)c3)CC2)[nH]c(=O)n1C1CCCCC1
Cc1cc(=O)oc(C)c1C(=O)Nc1ccc(Cl)cn1
O=C(NNC(=S)NCc1ccco1)c1ccc(Cl)s1
C#CCN(C)Cc1ccccc1

AC50, active:
Cc1ccc2c(c1)nnn2C1CCN(CC(=O)N2c3ccccc3CC2C)CC1 (stereo unspecified) 25.1 µM
CN(C)c1ccccc1CN1CCCN(Cc2ccccc2N(C)C)C1c1ccncc1 1.26 µM
CC(=O)OC[C@@H]1O[C@@H](O/N=C2/C[C@@H](O)[C@@H](O)[C@@H]3[C@@H]4C(=O)N(Cc5ccccc5)C(=O)[C@H]4CC[C@H]23)[C@H](OC(C)=O)[C@H](OC(C)=O)[C@@H]1OC(C)=O 3.16 µM
Clc1ccc2c(c1)N(CCCN1CCCC13CCCCC3)c1ccccc1S2 0.00794 µM
CN(C)C(=O)c1ccc(-c2cncnc2NCCc2cnc[nH]2)cc1 0.794 µM
CCN(CC)CCN1c2ccccc2Sc2ccc3ccccc3c21 0.631 µM
O=C1C2=C(NC(=S)NC2c2ccc(Cl)cc2)NC(c2ccc(Cl)cc2)N1c1ccc(Cl)cc1 (stereo unspecified) 15.8 µM
CCN(C1CCCCC1)S(=O)(=O)c1ccc(S(=O)(=O)NCc2ccncc2)cc1 7.94 µM
CN(C)Cc1ccccc1-c1nccc(N(C)C)n1 1 µM
O=C(c1cnccn1)N1CCC2(CC1)CCN(C(c1ccccc1)c1ccccc1)CC2 3.98 µM
COc1ccc2c(c1OC)C(=O)OC2[C@H]1c2c(cc3c(c2OC)OCO3)CCN1C (stereo partly specified) 10 µM
Cn1c(=O)c2c(ncn2CC(COCc2ccccc2Cl)OCc2ccccc2Cl)n(C)c1=O (stereo unspecified) 15.8 µM
Clc1ccc(Cn2c(-c3cccnc3Cl)nc3ccccc32)c(Cl)c1 7.94 µM
CN(C)CC/C=C1\c2ccccc2COc2ccccc21 15.8 µM and 3.16 µM and 3.98 µM
COC(=O)N1CCC2(CCN(Cc3ccccc3OC)CC2)CC1 2 µM
Cc1ccc(S(=O)(=O)NCCn2c(C)cc3ccccc32)cc1 8.91 µM
COc1ccc([N+](=O)[O-])cc1NC(=S)NC(NC(=O)Cc1ccc(OC)c(OC)c1)C(Cl)(Cl)Cl (stereo unspecified) 0.355 µM
CC(=O)N1CCC2(CCCN(Cc3ccccc3)C2)CC1 2.51 µM
Cc1cc(C(C)(C)C)c(OCCCN2CCOCC2)c(C(C)(C)C)c1 2 µM
CN(C)C(=C(C#N)C#N)N1CCN(c2ccc(Cl)c(Cl)c2)CC1 1.12 µM

activity, negative = inhibition, inactive:
C[C@H](NC(=O)c1ccc(Cl)c(Cl)c1)c1ccc(-c2ccccc2)cc1 -1.17% [at 11.4 µM]
Cc1ccc(S(=O)(=O)Oc2cc(N)c3c(n2)CCC3)cc1 -20.4% [at 11.4 µM]
Cn1c(=O)c2c(ncn2CCO)n(C)c1=O -0.742% [at 25.6 µM]
Nc1ccc(S(=O)(=O)c2ccc(NC(=O)c3cccnc3)cc2)cc1 -2.49% [at 11.4 µM]
CC(C)C(=O)Cc1ccc2ccccc2n1 5.06% [at 11.4 µM]
CO[C@H]1COC(=O)C/C=C\[C@@H](C)COC(=O)[C@@H](C)NC(=O)C/C=C\[C@@H]1C 1.11% [at 11.4 µM]
O=C(O)CSc1ccn(Cc2ccccc2)c1 9% [at 11.4 µM]
Cn1cnc([N+](=O)[O-])c1Sc1nc(N)nc2c1ncn2Cc1ccccc1 15.1% [at 11.4 µM]
c1ccc2c(c1)c1ccccc1n2Cn1c2ccccc2c2ccccc21 -12.9% [at 11.4 µM]
O=C1Nc2ccccc2C1=Nc1ccc(S(=O)(=O)Nc2nccs2)cc1 16.3% [at 11.4 µM]
CN(C)S(=O)(=O)Nc1ccccn1 -5.07% [at 11.4 µM]
Cn1c(=O)c2[nH]c(CCC(=O)O)nc2n(C)c1=O -4.99% [at 11.4 µM]
C[C@@H](CCc1ccc(O)cc1)NCCc1ccc(O)c(O)c1 -10.3% [at 25.6 µM]
